ROMK primary – modulators of human ROMK potassium channel; P48048; Tet-inducible ROMK, thallium flux fluorescence; actives lie on both sides; B-score at 10 µM; 130,000 compounds, 2% hits;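 active = signal ratio slope over the read window, or its plate-corrected B-score, at least 3 SD from the plate mean, either direction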;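 note: B-score of the F/F0 ratio slope over 7 to 12 s after thallium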
WT yeast gro inh – growth inhibition of WT yeast, mitochondrial fusion screen; inhibition, % at 10 µM; mitochondrial fusion phenotypic screen, WT strain; 190,000 compounds, 2.1% hits; in the data active = inhibition above about 58%; tested in S. cerevisiae
Calpain2 inh – inhibitors of pig calpain II; purified calpain II, fluorogenic peptide substrate, 30 min; inhibition, % at 16 µM; 220,000 compounds, 0.37% hits; AID 1236;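 active = inhibition above about 50%, limit read from the data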
KCC2 mod – modulators of human KCC2 chloride dependent transport; 190,000 compounds, 2.2% hits; B-score of Tl+ flux slope (higher = more flux/activation; lower = inhibition) at 10 µM; KCC2 cells, thallium flux FluoZin-2 fluorescence; Q9H2X9;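 active = thallium flux slope and its plate-corrected score both differing from the plate sample mean at a set confidence after two filtering rounds, in either direction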;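 note: slope of fluorescence scaled to starting intensity during 10 to 20 s after thallium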
L major viab – inhibitors of Leishmania major promastigote growth. 200,000 compounds, 9% hits. inhibition, % at 10 µM. Leishmania major promastigotes, resazurin fluorescence viability; in the data active = inhibition above about 50%;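 note: promastigotes grown with compound for 44 hours at 28 °C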
* hit, by the source's call; i = inactive; nt = no result shown. Most compounds without a hit are left out; they make up all but 12% or so of the library.

SMILES	ROMK primary	WT yeast gro inh	Calpain2 inh	KCC2 mod	L major viab
COc1ccc(C(=O)NNC(=O)CSc2nnc(-c3cccnc3)o2)cc1	0.0881	1.8	-21.7	0.882	-4.8
COC(=O)c1scc(C)c1NC(=O)C1CCCCC1	nt	3.8	3.4	0.816	18.9
CCOC(=O)c1cc2c(=O)[nH]ccc2nc1C(F)(F)F	nt	nt	-143.3	-0.117	nt
COc1ccc(OC)c(-c2csc(N(CC3CCCO3)C(=O)Cc3ccccc3)n2)c1 (stereo not drawn)	0.138	-6.5	6.8	0.231	3.1
CN1C2=NCCN2C(=O)c2ccccc21	nt	2.9	-12.5	-0.128	3.0
Cc1csc(SCC(=O)Nc2sccc2C(N)=O)n1	-0.465	-3.7	32.4	-1.36	1.6
CN(C)C(CNC(=O)CNC(=O)c1ccc(Br)cc1)c1ccccc1 (stereo not drawn)	-0.561	-1.4	-23.8	-0.613	-0.6
CCOC(=O)c1oc2ccc(Cl)cc2c1NC(C)=O	1.67	-1.1	13.8	0.71	-3.6
CCO[C@@H]1OC(C(=O)NCc2ccccc2)=C[C@H](C2CC2)[C@H]1CCCO	nt	-12.6	11.7	-0.047	0.2
Cc1ccc(NC(=S)NC2CC3CCCC(C2)N3Cc2cccs2)cc1 (stereo not drawn)	nt	-8.1	25.1	1.64	92.3*
CCN1CCN(Cc2ccc(OCc3ccccc3)c(OC)c2)CC1	nt	-2.3	-19.9	-0.0688	65.1*
COc1cccc(C2=CC(c3cccc(OC)c3OC)n3nnnc3N2)c1 (stereo not drawn)	nt	9.3	23.0	0.944	78.8*
Cc1cc(Cl)ccc1OCCCC(=O)NCCCn1ccnc1	-1.54	-4.7	-13.5	-0.708	4.0
CC1CCC(C(=O)c2c(O)c3ccccc3oc2=O)CC1 (stereo not drawn)	nt	12.3	-13.8	0.814	99.4*
O=C(COc1ccc(C(=O)c2ccccc2)cc1)NCC(=O)Nc1ccccc1Br	0.755	4.2	41.1	-0.988	61.8*
OCC1CCN(Cc2cn(Cc3ccccc3)nc2-c2cc3ccccc3o2)CC1	0.013	3.2	12.5	nt	19.0
Cc1nc(SC2CCOC2=O)c2c(C)c(C)sc2n1 (stereo not drawn)	nt	10.3	-3.3	7.08*	-7.0
CCc1ccc(Nc2nc(N)nc(CSc3nc4ccccc4s3)n2)cc1	nt	72.2*	29.2	-0.678	3.1
COc1cc(OC)c(S(=O)(=O)Nc2ccccc2NC(=O)CN2CCOCC2)cc1NC(C)=O	0.556	-15.8	-12.7	0.978	-9.7
Cc1cccc(Cc2nnc(CCC(=O)NCc3cn4ccccc4n3)o2)c1	-0.545	0.0	-27.6	-0.95	-5.3
O=C(c1cccs1)N1CCN(C(=O)C(c2ccccc2)c2ccccc2)CC1	nt	15.8	-4.7	0.0138	14.3
CCOC(=O)c1c(CC(C)C)csc1NC(=O)COC(=O)c1cc(OC)c(OC)cc1[N+](=O)[O-]	nt	-19.5	-7.3	-0.72	-2.2
COC(=O)c1cc(OC)c(OC)cc1NCC(=O)Nc1cccc(C(F)(F)F)c1	-0.598	23.6	-27.0	0.15	73.9*
CCOC(=O)N1CCN(CCC(=O)Nc2cccc(Br)c2)CC1	0.73	-6.0	-1.7	0.516	88.7*
O=C(CCN1CCCCC1)N/N=C/c1ccc(Br)cc1	nt	-2.0	-13.8	-0.0702	82.8*
SMILES	ROMK primary	WT yeast gro inh	Calpain2 inh	KCC2 mod	L major viab
CCOc1ccc(C2C=C(c3ccccc3)Nc3ncnn32)cc1 (stereo not drawn)	-2.66*	55.9	i	nt	-1.6
COC(=O)c1cc(-c2ccc(NC(C)=O)cc2)nc2ccccc12	0.00978	-8.1	-16.7	-0.304	-2.1
C=CCn1c(-c2cc3c(s2)CCC(CC)C3)n[nH]c1=S (stereo not drawn)	-0.462	74.2*	-356.3	4.14	-7.0
O=C(NC(=S)Nc1ccc(CN2CCOCC2)cc1)c1ccc([N+](=O)[O-])cc1Cl	-0.172	4.9	-5.2	2.09	99.8*
COc1ccccc1C(=O)/C=C/c1ccc(N2CCCCC2)c([N+](=O)[O-])c1	nt	-0.6	0.1	-0.247	98.3*
CCC(CC)c1nnc(NC(=O)c2ccc(S(=O)(=O)N3CCc4ccccc4C3)cc2)s1	-0.0934	-5.9	-5.5	-0.202	-5.1
COc1ccc(CN2CCN(C(=O)c3ccco3)CC2)cc1OCc1ccccc1	0.194	13.3	1.9	-0.0659	87.3*
O=C(Nc1ccc(CN2CCOCC2)cc1)c1ccc(-c2ccc(Cl)cc2Cl)o1	nt	82.9	-103.3	0.455	73.5*
COC(=O)[C@@H]1[C@@H](C#N)C2(c3ccccc3-c3ccccc32)N(c2ccc(Cl)cc2)N1C#N	-0.326	73.6*	-10.9	-1.07	-1.5
CC(=O)Nc1sc2c(c1C(c1ccc(Cl)cc1)N1CCOCC1)CCCC2 (stereo not drawn)	nt	80.5*	-8.3	-0.213	23.4
CCOC(=O)N1CCC(NCCNC(=O)c2ccccc2)CC1	nt	-6.7	-16.3	nt	77.0*
Cc1ccc(C(=O)NN2C(=O)C3C4C=CC([C@@H]3C2=O)C42CC2)cc1 (stereo partly drawn)	-0.592	nt	-4.4	0.488	nt
CCN(/N=C/C=C/c1ccccc1)c1cc(=O)n(C)c(=O)[nH]1	0.381	-3.6	52.1*	-0.0832	-3.7
COCc1cc(=O)[nH]c(Nc2nc3ccc(C)cc3o2)n1	-0.984	34.6	-4.9	-1.02	99.2*
CCc1ccc(C(=O)COC(=O)C(Cc2ccccc2)NC(=O)c2ccc(Cl)cc2)cc1 (stereo not drawn)	-0.0696	17.3	15.5	-0.213	75.2*
COc1cc2c(cc1OC)C(c1cccs1)N(C(=O)C(C)C)CC2 (stereo not drawn)	nt	17.4	17.6	-0.186	73.4*
CCCCC(=O)NC(c1ccco1)c1c(O)ccc2ccccc12 (stereo not drawn)	-0.134	-0.7	-14.4	0.167	67.2*
Cc1ccc(NC(=O)C2(NC(=O)c3ccccn3)CCCCC2)cc1Br	nt	35.0	19.4	-0.817	58.4*
O=c1c2ccccc2cnn1-c1nc2ccccc2[nH]1	0.653	86.0*	-204.3	-0.0719	-3.9
CC1(C)C2CCC1(C)C(OCC[N+](C)(C)CC(=O)OC1CCCCC1)C2 (stereo not drawn)	nt	26.4	14.6	0.0806	99.7*
COc1ccc(/C=C(\C#N)C(=O)OCC(=O)NCc2ccc(Cl)cc2)cc1	-0.299	4.9	0.1	-0.607	58.8*
COc1ccc(NC(=O)C(c2cc3c(cc2[N+](=O)[O-])OCO3)N(C)c2ccccc2)cc1 (stereo not drawn)	-0.251	8.5	-25.4	-3.12	81.4*
O=C(Nc1ccc(Cl)cc1C(=O)NCc1cccnc1)c1ccc(Cl)cc1Cl	nt	-29.5	10.9	-0.215	5.9
CSc1ccc(CN(C)CC(=O)NC(C)c2ccccc2)cc1 (stereo not drawn)	-0.297	6.0	2.1	-0.914	17.0
CC(C)C(=O)N(c1ccc2oc(=O)sc2c1)S(=O)(=O)c1cccs1	-0.0218	9.1	17.9	nt	-7.9
CC(=O)c1c(C(C)=O)c(C)n(-c2ccc(C)c(NC(=O)c3ccccc3Cl)c2)c1C	nt	-10.9	-12.4	nt	53.2*
CN1CCN(CCOC2Cc3ccccc3Sc3ccc(Cl)cc32)CC1 (stereo not drawn)	-1.5	87.0	-10.9	-0.0218	66.0*
Nc1no[n+]([O-])c1-c1ccccc1	0.722	4.5	-5.5	1.38	0.8
CCCCN(C(=O)c1ccc(NC(=O)C(C)C)cc1)c1ccccc1	0.589	-3.7	-2.7	0.0908	17.1
CSc1ccc(/C=C/C(=O)OCC(=O)N(C)CCC#N)cc1	0.124	1.5	-425.2	0.0907	0.0
